Among the data in PubChem BioAssay (EPA / NIEHS) are outcome and AC50 values, retold here.

Assay [1] is described as follows: ATG_CRE_CIS: Attagene CIS-FACTORIAL HepG2 Assay for human cAMP Responsive Element (CRE) binding protein 3 (AID 2282926). The note with it: HepG2 CRE cis-reporter, Attagene multiplexed mRNA; actives raise or lower the signal. In short, it runs like this: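 Liver-derived HepG2, transfected with a CRE-containing reporter panel, exposed 24 h; transcript levels sized and quantified by capillary electrophoresis of labelled amplicons; signal changes either way referenced to vehicle.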

In assay [2] the target is CCAAT/enhancer-binding protein beta (Homo sapiens) (UniProt P17676). In words: ATG_C_EBP_CIS: Attagene CIS-FACTORIAL HepG2 Assay for human CCAAT/Enhancer Binding Protein (C/EBP) beta (AID 2282927). Particulars: HepG2 Attagene cis-factorial transcription factor reporter; actives raise or lower the signal. An outline of the steps: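 Transiently transfected HepG2 (MRTU library, endogenous TF-driven promoters); 24 h dosing; total RNA → oligo(dT) RT → PCR → 6-FAM primer extension → HpaI digest → CE; fit bidirectionally vs DMSO.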
Sequence of CCAAT/enhancer-binding protein beta (Homo sapiens) (P17676 whole entry, looked up): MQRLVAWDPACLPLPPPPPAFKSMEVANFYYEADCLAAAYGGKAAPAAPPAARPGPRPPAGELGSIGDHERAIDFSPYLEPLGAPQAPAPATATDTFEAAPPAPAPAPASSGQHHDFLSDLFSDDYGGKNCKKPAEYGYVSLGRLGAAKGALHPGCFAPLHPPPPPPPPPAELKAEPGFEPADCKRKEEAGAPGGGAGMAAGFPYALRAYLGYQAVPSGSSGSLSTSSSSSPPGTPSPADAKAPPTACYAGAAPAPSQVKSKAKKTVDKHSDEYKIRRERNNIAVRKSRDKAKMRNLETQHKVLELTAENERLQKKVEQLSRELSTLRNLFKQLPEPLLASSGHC

Assay [3] in a line: ATG_CMV_CIS: Attagene CIS-FACTORIAL HepG2 Assay for human CMV (Internal Marker) (AID 2282928).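 Also: endpoint acts as a background internal control marker rather than a target.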 The note with it: HepG2 CMV promoter reporter, transcription factor profiling; actives raise or lower the signal. In short, it runs like this: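 Bidirectional fits against DMSO are applied to reporter mRNA, read by RT-PCR with capillary electrophoresis, from HepG2 cells exposed 24 h. The endpoint serves as an internal CMV background marker within the cis-factorial reporter panel.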

The nature of assay [4]: ATG_DR4_LXR_CIS: Attagene CIS-FACTORIAL HepG2 Assay for human Liver X Receptor (LXR), DR4 submotif (AID 2282929). The note with it: HepG2 Attagene DR4 cis-reporter, mRNA transcription; actives raise or lower the signal. In short, it runs like this:
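DR4 cis-reporter in HepG2, 24 h exposure. Detection: RT-PCR, 6-FAM labelling, CE fragment analysis. Endpoint fitted bidirectionally, DMSO = baseline.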

The target in assay [5] is Aryl hydrocarbon receptor (Homo sapiens) (UniProt P35869). Put plainly: ATG_Ahr_CIS: Attagene CIS-FACTORIAL HepG2 Assay for human Aryl Hydrocarbon Receptor (Ahr) (AID 2282930). The note with it: HepG2 AhR cis-factorial reporter transcription; actives raise or lower the signal. In short, it runs like this: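 Read-out: reporter mRNA quantified by RT-PCR with fluorescent primer extension and capillary electrophoresis. Human HepG2 liver cells carried transfected cis-promoter reporter units and were exposed to chemical for 24 h; gain or loss fitted relative to DMSO.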
Sequence of Aryl hydrocarbon receptor (Homo sapiens) (P35869 whole entry, looked up): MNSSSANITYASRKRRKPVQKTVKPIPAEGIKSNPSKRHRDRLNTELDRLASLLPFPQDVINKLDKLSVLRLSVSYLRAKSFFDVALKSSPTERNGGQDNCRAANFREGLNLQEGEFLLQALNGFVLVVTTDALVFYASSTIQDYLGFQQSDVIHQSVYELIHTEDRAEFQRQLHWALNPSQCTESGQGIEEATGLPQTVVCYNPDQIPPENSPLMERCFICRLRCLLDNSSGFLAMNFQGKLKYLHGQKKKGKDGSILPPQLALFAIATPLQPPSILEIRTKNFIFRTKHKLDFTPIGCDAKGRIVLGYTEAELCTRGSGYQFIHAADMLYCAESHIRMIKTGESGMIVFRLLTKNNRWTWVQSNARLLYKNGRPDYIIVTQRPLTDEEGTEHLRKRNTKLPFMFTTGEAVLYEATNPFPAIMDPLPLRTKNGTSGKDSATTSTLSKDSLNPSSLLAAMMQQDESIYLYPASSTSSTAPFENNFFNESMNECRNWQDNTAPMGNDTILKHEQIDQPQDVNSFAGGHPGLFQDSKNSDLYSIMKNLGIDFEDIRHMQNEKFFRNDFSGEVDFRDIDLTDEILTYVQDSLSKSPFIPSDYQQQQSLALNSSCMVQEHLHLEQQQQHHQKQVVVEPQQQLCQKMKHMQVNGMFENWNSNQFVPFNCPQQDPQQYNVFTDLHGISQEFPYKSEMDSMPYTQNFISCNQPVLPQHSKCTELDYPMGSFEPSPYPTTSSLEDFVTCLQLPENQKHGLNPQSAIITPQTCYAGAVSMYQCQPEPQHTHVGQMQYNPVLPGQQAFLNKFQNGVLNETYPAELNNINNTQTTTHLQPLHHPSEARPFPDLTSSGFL

Assay [6] can be described thus: ATG_AP_2_CIS: Attagene CIS-FACTORIAL HepG2 Assay for human Activator Protein 2 (AP-2) (AID 2282932). Particulars: HepG2 AP-2 cis-reporter, Attagene transcription factor profiling; actives raise or lower the signal. In short, it runs like this: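 Read-out: fluorescent reporter mRNA via RT-PCR and capillary electrophoresis, 24 h post-dose in transiently transfected HepG2. Endogenous factors drive cis-promoter reporters; gain or loss of signal fitted bidirectionally against DMSO.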

Assay [7] can be described thus: ATG_BRE_CIS: Attagene CIS-FACTORIAL HepG2 Assay for human Bone Morphogenetic Protein (BMP) Response Element (BRE) (AID 2282933). Particulars: HepG2 BMP response element reporter, Attagene transcription factor profiling; actives raise or lower the signal. An outline of the steps:
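HepG2 cells transiently transfected with multiplexed cis-element reporter units were dosed with chemical for 24 h. Reporter mRNA was measured by RT-PCR with fluorescent labelling, HpaI digestion and capillary electrophoresis; bidirectional fitting relative to DMSO.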

Assay [8] addresses Retinoic acid receptor alpha (Homo sapiens) (UniProt P10276). Put plainly: ATG_DR5_RAR_CIS: Attagene CIS-FACTORIAL HepG2 Assay for human Retinoic Acid Receptor Alpha (RARE), DR5 submotif (AID 2282934). The note with it: HepG2 Attagene cis-factorial RARE DR5 reporter, mRNA; actives raise or lower the signal. An outline of the steps:
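Read-out: DR5-driven reporter transcript measured by RT-PCR, 6-FAM primer extension, HpaI digest and capillary electrophoresis. Human HepG2 liver cells carry transiently transfected cis-element reporter constructs; dosing lasts 24 h. Gain or loss of signal fitted against DMSO baseline.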

The nature of assay [9]: ATG_E_Box_CIS: Attagene CIS-FACTORIAL HepG2 Assay for human Enhancer Box (E-box) (AID 2282936). Particulars: HepG2 E-box cis-reporter transcription, actives raise or lower the signal. In short, it runs like this:
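Transiently transfected HepG2, endogenous TF-driven reporters, 24 h dosing. Readout: RT-PCR plus capillary electrophoresis of fluorescent reporter fragments. Gain or loss of signal fitted bidirectionally against DMSO baseline.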

A short description of assay [10]: ATG_M_61_CIS: Attagene CIS-FACTORIAL HepG2 Assay for M61 Transcription Factor (Internal Marker) (AID 2282937). The note with it: HepG2 Attagene CIS-FACTORIAL M61 internal marker reporter; actives raise or lower the signal. An outline of the steps: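 Background-control endpoint: HepG2 cells with cis-regulated reporter constructs, 24 h exposure, reporter mRNA detected via fluorescent primer extension and capillary electrophoresis; values from bidirectional fitting with DMSO baseline.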

The nature of assay [11]: ATG_EGR_CIS: Attagene CIS-FACTORIAL HepG2 Assay for human Early Growth Response 1 (EGR1) (AID 2282938). The note with it: HepG2 Attagene CIS-FACTORIAL EGR reporter mRNA; actives raise or lower the signal. In short, it runs like this:
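Endpoint derived by bidirectional fitting versus DMSO vehicle. Method: cis-promoter reporter units transfected into HepG2, 24 h dosing, RNA isolation, RT-PCR with 6-FAM primer extension and HpaI digestion, then capillary electrophoresis fluorescence detection.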

A short description of assay [12]: ATG_Ets_CIS: Attagene CIS-FACTORIAL HepG2 Assay for human Erythroblast Transformation Specific (ETS) (AID 2282941). The note with it: HepG2 ETS cis-reporter transcription, actives raise or lower the signal. In short, it runs like this:
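Endogenous transcription factor activity read as reporter mRNA via RT-PCR and capillary electrophoresis, with gain or loss fitted bidirectionally against DMSO. Human HepG2 liver cells, transiently transfected CIS reporter constructs, 24 h exposure.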

The target in assay [13] is Hepatocyte nuclear factor 3-beta (Homo sapiens) (UniProt Q9Y261). Put plainly: ATG_FoxA2_CIS: Attagene CIS-FACTORIAL HepG2 Assay for human Forkhead box A2 (FOXA2) (AID 2282942). Particulars: HepG2 cis-reporter transcription factor activity, 24 h; actives raise or lower the signal. In short, it runs like this:
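Measured: reporter mRNA induction or loss in HepG2 transiently carrying multiple cis-regulated reporter units, 24 h after dosing. Quantified by RT-PCR plus capillary electrophoresis, normalised to DMSO.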

The nature of assay [14]: ATG_FoxO_CIS: Attagene CIS-FACTORIAL HepG2 Assay for human Forkhead box O (FoxO) (AID 2282943). Particulars: HepG2 Attagene cis-reporter, FoxO element, mRNA; actives raise or lower the signal. An outline of the steps:
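Read-out: fluorescence of 6-FAM-labelled reporter cDNA fragments resolved by capillary electrophoresis. Transiently transfected HepG2 cells were dosed for 24 h; activity fitted in both directions relative to DMSO controls.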

Assay [15] can be described thus: ATG_GATA_CIS: Attagene CIS-FACTORIAL HepG2 Assay for human GATA Binding Protein (AID 2282944). Particulars: HepG2 GATA cis-element reporter, Attagene multiplex mRNA; actives raise or lower the signal. In short, it runs like this:
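HepG2 cells transiently transfected with multiplexed cis-element reporter units reflecting endogenous transcription factor activity; reporter mRNA measured after 24 h dosing by RT-PCR, 6-FAM labeling, HpaI digestion and capillary electrophoresis. Bidirectional fitting versus DMSO baseline.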

Assay [16] can be described thus: ATG_GLI_CIS: Attagene CIS-FACTORIAL HepG2 Assay for human Zinc Finger Protein GLI1 (AID 2282945). Particulars: HepG2, Attagene cis-factorial reporter mRNA, GLI element; actives raise or lower the signal. An outline of the steps:
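Transiently transfected HepG2 cells report endogenous transcription factor activity via cis-element-driven reporter units. After 24 h compound exposure, reporter mRNA was measured by RT-PCR with capillary electrophoresis; bidirectional fitting against DMSO baseline.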

Assay [17] can be described thus: ATG_AP_1_CIS: Attagene CIS-FACTORIAL HepG2 Assay for human Activator Protein 1 (AP-1) (AID 2282931). Particulars: HepG2 Attagene cis-factorial AP-1 reporter mRNA; actives raise or lower the signal. An outline of the steps:
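Cis-regulated reporter units transiently expressed in HepG2 report endogenous transcription-factor activity. Signal: reporter mRNA at 24 h, via RT-PCR and fluorescent capillary electrophoresis. Endpoint derived by bidirectional fitting, DMSO as negative control.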

Assay [18] concerns the target Transcription factor E2F1 (Homo sapiens) (UniProt Q01094). Put plainly: ATG_E2F_CIS: Attagene CIS-FACTORIAL HepG2 Assay for human E2F Transcription Factor 1 (AID 2282935). The note with it: HepG2 Attagene cis-reporter, E2F reporter RNA transcripts; actives raise or lower the signal. An outline of the steps:
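Transient MRTU transfection of HepG2; 24 h compound exposure; RNA → oligo(dT) RT → PCR → FAM label → HpaI cut → CE fluorescence. Gain/loss of signal fit against DMSO.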

Assay [19] can be described thus: ATG_M_19_CIS: Attagene CIS-FACTORIAL HepG2 Assay for M19 Transcription Factor (Internal Marker) (AID 2282939). The note with it: HepG2 Attagene CIS-FACTORIAL M19 internal marker reporter; actives raise or lower the signal. An outline of the steps:
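HepG2 cells transiently transfected with cis-regulated multiple reporter transcription units were dosed for 24 h; reporter mRNA was quantified by RT-PCR, 6-FAM primer-extension labelling, HpaI digestion and capillary electrophoresis, with bidirectional fitting against DMSO baseline.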

The source made the active and inactive calls. The calls were made as follows: active = hit-call score of the fitted dose curve at least 0.9, where 1 is the maximum; inactive = score below 0.9.

As a reminder, the AC50 is the concentration at which the activity in the assay is half-maximal.

Sequence of Retinoic acid receptor alpha (Homo sapiens) (P10276 whole entry, looked up): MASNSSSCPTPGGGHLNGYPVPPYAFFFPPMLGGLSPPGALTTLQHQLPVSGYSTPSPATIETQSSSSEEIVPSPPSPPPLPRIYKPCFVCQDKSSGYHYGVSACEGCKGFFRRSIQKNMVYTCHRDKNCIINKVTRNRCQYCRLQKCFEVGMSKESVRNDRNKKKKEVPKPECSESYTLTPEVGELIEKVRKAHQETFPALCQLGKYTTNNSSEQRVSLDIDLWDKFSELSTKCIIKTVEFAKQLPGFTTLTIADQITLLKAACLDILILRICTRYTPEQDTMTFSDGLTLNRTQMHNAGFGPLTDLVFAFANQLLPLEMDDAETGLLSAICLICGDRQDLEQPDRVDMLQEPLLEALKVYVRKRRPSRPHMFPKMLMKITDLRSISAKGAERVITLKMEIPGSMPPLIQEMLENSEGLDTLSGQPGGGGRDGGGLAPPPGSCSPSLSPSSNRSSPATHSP
Sequence of Hepatocyte nuclear factor 3-beta (Homo sapiens) (Q9Y261 whole entry, looked up): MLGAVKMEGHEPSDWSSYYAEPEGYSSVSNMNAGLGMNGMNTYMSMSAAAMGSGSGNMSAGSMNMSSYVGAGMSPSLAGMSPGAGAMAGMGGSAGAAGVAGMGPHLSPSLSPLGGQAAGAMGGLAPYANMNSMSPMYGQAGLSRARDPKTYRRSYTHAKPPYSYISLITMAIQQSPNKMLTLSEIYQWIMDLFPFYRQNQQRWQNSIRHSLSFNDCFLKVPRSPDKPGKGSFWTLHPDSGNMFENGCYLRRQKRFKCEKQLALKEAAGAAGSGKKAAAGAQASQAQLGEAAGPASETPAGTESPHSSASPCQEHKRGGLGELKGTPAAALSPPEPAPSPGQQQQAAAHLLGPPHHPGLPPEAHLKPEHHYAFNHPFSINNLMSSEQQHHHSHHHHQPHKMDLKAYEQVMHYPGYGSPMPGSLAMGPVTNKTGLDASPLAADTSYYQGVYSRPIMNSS
Sequence of Transcription factor E2F1 (Homo sapiens) (Q01094 whole entry, looked up): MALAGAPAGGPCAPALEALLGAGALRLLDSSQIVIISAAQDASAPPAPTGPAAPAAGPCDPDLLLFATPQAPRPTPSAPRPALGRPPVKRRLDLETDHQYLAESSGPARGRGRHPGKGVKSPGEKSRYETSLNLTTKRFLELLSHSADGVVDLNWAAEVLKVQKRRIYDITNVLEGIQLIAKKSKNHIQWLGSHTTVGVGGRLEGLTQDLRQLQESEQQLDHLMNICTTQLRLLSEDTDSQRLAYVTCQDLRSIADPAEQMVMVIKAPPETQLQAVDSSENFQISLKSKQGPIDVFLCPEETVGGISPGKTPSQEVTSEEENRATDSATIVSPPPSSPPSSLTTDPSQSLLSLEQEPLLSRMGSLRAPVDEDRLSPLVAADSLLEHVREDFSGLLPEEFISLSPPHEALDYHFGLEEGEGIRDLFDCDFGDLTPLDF

Regarding `CCOC(=O)[C@@H](C)Oc1ccc(Oc2nc3ccc(Cl)cc3o2)cc1`, the compound was called inactive in assay [1], in assay [2], in assay [3], in assay [5], in [6] and in [8]. In addition, the outcome in assay [9], in assay [10], in assay [11], in assay [12], in [13] and in assay [14] was inactive. The outcome in assay [15] and in assay [16] was inactive. Also, the values for the AC50 in [4] and in assay [7] were 152 µM (active) and 156 µM (active), respectively.

For the compound `c1ccc2[nH]cnc2c1`, the compound was called inactive in assay [1], in assay [2], in [3], in [5], in assay [17] and in assay [6]. For the same compound, the result in assay [7], in assay [8], in assay [18], in assay [9], in assay [10] and in [11] was inactive. The compound was classed as inactive in [19], in assay [12], in assay [13], in [14], in assay [15] and in assay [16].

Take `CC(=O)Nc1ccc(C(=O)CCl)cc1`: the AC50 is 7.97 µM (active) in assay [1], 12.9 µM (active) in assay [4], 7.19 µM (active) in assay [6] and 20.6 µM (active) in assay [9]. In addition, the result in assay [2], in assay [3], in [5], in [7], in assay [8] and in assay [18] was inactive. Moreover, the compound was called inactive in assay [10], in assay [11], in [19], in [12], in assay [13] and in [14]. Further, the result in assay [15] and in [16] was inactive.

As for `Nc1ccc(Cl)c([N+](=O)[O-])c1`, the compound was called inactive in [1], in assay [2], in assay [3], in assay [4], in assay [5] and in assay [6]. Further, the compound was classed as inactive in assay [7], in [8], in [18], in [9], in [10] and in [11]. For the same compound, the compound was called inactive in assay [19], in assay [12], in assay [13], in [14], in [15] and in [16].
